# Records with an inconclusive call do not appear. A number with no mark means an inactive call. Active and inactive are the calls of the source. The call rests on the fitted dose curve.
# Experiment: qHTS assay to identify small molecule agonists of the endoplasmic reticulum stress response signaling pathway - cell viability counter screen (AID 1159517); further: nearly all actives have a fitted effect of over 50% in size
# Conditions: ESRE-bla HeLa viability, CellTiter-Glo luminescence, 5 h; series mostly up to 61 µM; activity change, negative = cytotoxicity: at the top concentration
# From the text: U.S. Tox21 Program National Center for Advancing Translational Sciences [NCATS] NIH Chemical Genomics Center [NCGC] U.S. Environmental Protection Agency [EPA] National Institutes of Environmental Health Sciences [NIEHS] National Toxicology Program [NTP] U.S. Food and Drug Administration [FDA] Tox21 Assay Overview: Endoplasmic Reticulum (ER) plays an important role in cellular signaling, protein folding/maturation, stress response, lipid biosynthesis, calcium storage and release etc. Under stress conditions, proteins in ER misfold or unfold, and leading to the expression of ER stress responsive genes. ER stress has been associated with a variety of pathophysiological conditions such as cancer, inflammation, neurodegenerative diseases, diabetes, ischemic heart disease etc. To identify the compounds that induce ER stress response, an ER stress reporter cell line, CellSensor ESRE-bla HeLa (Life Technologies, Carlsbad, CA) containing a beta-lactamase reporter gene under control of the Endoplasmic reticulum Stress Response Element (ESRE) was used to screen Tox21 10K compound library. The cytotoxicity of the Tox21 compound library against the ESRE-bla HeLa cell line was tested in parallel by measuring cell viability using the CellTiter-Glo assay in the same wells.
# Tox21 Assay Protocol Summary: ESRE-bla HeLa cells were dispensed at 1,500 cells/6 uL of assay medium per well into black wall/clear-bottom 1536-well plates using a Multidrop Combi (ThermoFisher Scientific, Waltham, MA) dispenser. After the assay plates were incubated at 37 C and 5% CO2 for an overnight, 23 nL of compounds dissolved in DMSO, positive controls or DMSO only was transferred to the assay plate by a Pintool station (Kalypsys, San Diego, CA). The assay plates were incubated at 37 C and 5% CO2 for 5 hr. One uL of LiveBLAzer B/G FRET substrate (Life Technologies) was added using a FRD (Flying Reagent Dispenser, Aurora Discovery, San Diego, CA) and the plates were incubated at room temperature for 2 hr. Fluorescence intensity (405 nm excitation, 460 nm and 530 nm emissions) was measured using an Envision plate reader (PerkinElmer, Shelton, CT). For cytotoxicity, 4 ul/well of CellTiter-Glo reagent was added into the assay plates using an FRD. After 30 min incubation at room temperature, the luminescence intensity was measured using a ViewLux plate reader (PerkinElmer).
# On the % scale 0 is the no-effect control and ±100 the full control effect.
SMILES,"activity change, negative = cytotoxicity",Potency
[O-][Br+2]([O-])O,-1.89%,–
NC(=O)CS(=O)C(c1ccccc1)c1ccccc1 (stereo not given),6.28%,–
CCCN1CCC[C@@H]2Cc3nc(N)ncc3C[C@H]21,-5.38%,–
CCOC(=O)Nc1cccc(OC(=O)Nc2ccccc2)c1,-9.16%,–
C=C1C[C@@H]2[C@H](CC[C@]3(C)C(=O)CC[C@@H]23)[C@@]2(C)C=CC(=O)C=C12,3.01%,–
CCOC(=O)C(Cl)Cc1cc(-n2nc(C)n(C(F)F)c2=O)c(F)cc1Cl (stereo not given),-4.89%,–
Clc1nc(Cl)nc(Nc2ccccc2Cl)n1,3.85%,–
CC(C)(C1CCC(O)CC1)C1CCC(O)CC1 (stereo not given),-0.328%,–
C1CN2CCC1CC2,-12.5%,–
CCCOC(=O)c1cncn1C(C)c1ccccc1 (stereo not given),-5.62%,–
CCN[C@@H](C)Cc1cccc(C(F)(F)F)c1,-25.1%,–
CCOP(=S)(OCC)SCCl,-6.79%,–
CCN(CCO)CCn1c(Cc2ccccc2)nc2c1c(=O)n(C)c(=O)n2C,4.49%,–
O=C(O)c1c(Cl)ccc2cc(Cl)cnc12,12.5%,–
CN(C)CCN(C)C,10.3%,–
COP(=O)(OC)O/C(C)=C/C(=O)N(C)C,-2.83% [at 78.8 µM],–
COC1=CC(=O)O[C@@H](/C=C/c2ccccc2)C1,2.53% [at 78.8 µM],–
CC(C)(C)NC[C@H](O)c1ccc(O)cc1Cl,6.05%,–
NCCOS(=O)(=O)O,2.36%,–
COc1cc(CCN)cc(OC)c1OC,-16.1% [at 78.8 µM],–

SMILES,"activity change, negative = cytotoxicity",Potency
NNC(N)=O,-22.2% [at 78.8 µM],–
ClCCCCCCCl,6.83%,–
CC(C)(C)c1cc(O)ccc1O,–,inactive
C=CC(=O)OCCN(C)C,-3.29%,–
CCOC(=O)COc1ccc(Cl)cc1Cl,6.44%,–
COC(=O)c1ccccc1CS(=O)(=O)NC(=O)Nc1nc(OC)cc(OC)n1,-9.39%,–
CC[C@@H](CO)NC(=O)[C@@H]1C=C2c3cccc4c3c(cn4C)C[C@H]2N(C)C1,5.04%,–
CNC(=O)O/N=C(/CSC)C(C)(C)C,1.46%,–
CCOC(=O)c1ncn2c1CN(C)C(=O)c1c(I)cccc1-2,5.68%,–
c1cncc([C@@H]2CCCCN2)c1,-12.5%,–
CCC(C(N)=O)N1CCCC1=O (stereo not given),15.5%,–
O=C1CC(=O)NC(=O)N1,-28.1%,–
CN(C)C1CCCCC1,12.2%,–
O=c1[nH]c2ccccc2n1C1CCNCC1,-24.5%,–
CNC(=O)NC(O)C(Cl)(Cl)Cl (stereo not given),10.6%,–
CC1NCCOC1c1ccccc1 (stereo not given),-21.3%,–
Cc1ccc(S(=O)(=O)N[C@@H](CCCCN)C(=O)CCl)cc1,8.04%,–
C/C(=N\NC(=O)Nc1cc(F)cc(F)c1)c1ncccc1C(=O)O,-17.3%,–
Clc1ccc(C(Cl)(Cl)Cl)cn1,-12.1%,–
CCOC(=O)CC(SP(=S)(OC)OC)C(=O)OCC (stereo not given),-4.02%,–

# Source: PubChem BioAssay (Tox21)
